Screen size: about 2,100 compounds; about 650 (31%) were called active. Inconclusive results (about 16%) are left out. The call rests on the fitted dose curve; in most records, active means well fitted inhibition curve with a large enough effect; inconclusive means small, poorly fitted or top-dose-only effect; inactive means flat fitted curve, though single readings scatter. The list shows a part of the results. Where a call stands in place of a potency, no number is given.

Our source for the Potency values is PubChem BioAssay AID651812 (National Center for Advancing Translational Sciences (NCATS), 2012).
Potency means the concentration at half of the fitted maximal effect.

This assay is described as follows: qHTS for inhibitors of Vif-A3G interactions: Cherry picks. Further: nearly all actives have a fitted effect of over 80% in size. As to conditions: HeLa A3G-eYFP + Vif (tagged APOBEC3G with the HIV-1 protein that degrades it), 24 h; Potency: eYFP fluorescence increase; series mostly up to 36.9 µM. From the text:
The recent discovery and characterization of host restriction factors, which provide a potent defense to invading retroviruses, has provided new targets for antiviral drug development. APOBEC3G (A3G) and APOBEC3F (A3F) are potent cytidine deaminases that block HIV-1 replication; HIV-1 expresses the Vif protein, which counteracts A3G and A3F by binding to them and inducing their proteasomal degradation. The Vif-A3G and Vif-A3F interactions provide two potential targets for development of small molecules which can interfere with the ability of Vif to degrade A3G or A3F. […] To identify inhibitors that can interfere with Vif mediated degradation of A3G and A3F, we have developed Hela cell lines that stably express A3G or A3F tagged with eYFP at the C-terminal end (A3G-eYFP or A3F-eYFP, respectively) and Vif. In the absence of an inhibitor, Vif induces degradation of A3G-eYFP and A3F-eYFP, and the cells are not fluorescent. In the presence of an inhibitor, it is expected that Vif will be unable to degrade A3G-eYFP and/or A3F-eYFP, resulting in an increase in yellow fluorescence. In this assay, Vif A3G was screened against the cherry picks ordered from the MLSMR. NIH Chemical Genomics Center [NCGC] NIH Molecular Libraries Probe Centers Network [MLPCN] MLPCN Grant: MH093245 Assay Submitter (PI): Vinay Pathak, National Cancer Institute
A3G-Vif cells were harvested from T225 flask and resuspended in phenol free OPTI-MEM medium with 5% FBS. Then 5 uL of 140,000 cells/mL resuspended cells was dispensed into each well of low base Aurora COC 1,536-well plates (black walled, clear bottom) using a Multidrop Combi dispenser. After overnight culture at 37 deg C with 5% CO2, a total of 23 nL of compounds at 5 selected concentrations from the NPC or positive control (2 mM stock of MG132) in DMSO was transferred to each well of the assay plate using a pintool (Kalypsys, San Diego, CA), and the plates were further incubated at 37 deg C with 5% CO2 for 24 hours. After that, the plates were measured on Acumen Explorer (TTP Lab Tech). The fluorescence was detected by 488 nm/Ex and […].
With `CC(=O)c1cccc(NC(=O)C2CCCN(S(=O)(=O)c3cccc4nonc34)C2)c1` (stereo not drawn), the Potency entry is “inactive”.

For the molecule `O=c1cc(-c2ccccc2)[nH]c2ccccc12`, the Potency entry was “inactive”.

`COc1ccc(-c2cc3ccccc3oc2=O)cc1NC(=S)NC(=O)c1ccc2c(c1)OCCO2`: the Potency entry was “inactive”.

For the molecule `C(=Cc1c[nH]c2ccccc12)c1nccc2ccccc12`, the Potency was 18.4 µM (active).

Take `Cc1cccc(CS(=O)(=O)c2ncc(Cl)c(C(=O)Nc3c(C)cccc3C)n2)c1`: the Potency entry is “inactive”.

`CCS(=O)(=O)N1N=C(c2cccc(NS(C)(=O)=O)c2)CC1c1ccc(C)cc1` (stereo not drawn): the Potency was 18.4 µM (active).

As for `CCOC(=O)c1csc(NC(=O)c2cc(-c3ccccn3)nc3ccccc23)n1`, the Potency entry was “inactive”.

`Nc1c(C(=O)N/N=C/c2ccc(F)cc2)oc2nc(-c3ccccc3)cc(-c3ccco3)c12`: the Potency was 12.5 µM (active).

`O=C(c1cc([N+](=O)[O-])ccc1N1CCCCC1)N1CCc2ccccc21`: the Potency entry is “inactive”.

Consider `COCCN1C(=O)/C(=C/c2ccc(N3CCCC3)cc2C)SC1=S`, for which the Potency is 2.59 µM (active).

With `Cc1ccc(-c2cc(C(=O)N/N=C/c3c[nH]c4ccccc34)[nH]n2)cc1`, the Potency result was “inactive”.

Turning to `COc1ccc(N/C=C/C(=O)c2cc(OC)c(OC)c(OC)c2)cc1`, the Potency result was “inactive”.

In the case of `CCN1CCc2c(sc(NC(=O)c3ccc(S(=O)(=O)N(CC)c4ccccc4)cc3)c2C(N)=O)C1`, the Potency is 17.7 µM (active).

Consider `CC1CCN(C(=O)C(C)Sc2nc(-c3ccccc3)cc(C(F)(F)F)n2)CC1` (stereo not drawn), for which the Potency result is “inactive”.

In the case of `N#CC1=C(N)Oc2cc(N)ccc2C1C1CC=CCC1` (stereo not drawn), the Potency entry was “inactive”.

As to `CCOC(=O)c1c(CC(C)C)csc1/N=C/C1C(=O)CCCC1=O`, the Potency result was “inactive”.

Consider `COc1ccc2nc(NC(=O)c3ccc([N+](=O)[O-])o3)sc2c1`, for which the Potency entry is “inactive”.

Turning to `CC12CC3CC(C)(C1)CC(C(=O)NC(=S)N1CCOCC1)(C3)C2`, the Potency result was “inactive”.

As for `N#CC(=Cc1ccccn1)c1nc(-c2ccc(Cl)cc2)cs1`, the Potency was 6.27 µM (active).

With `COc1cccc(/C=N/n2c(C3CCCCC3)n[nH]c2=S)c1O`, the Potency entry was “inactive”.

Turning to `C(=C/c1nccc2c1[nH]c1ccccc12)/c1ccc2c(c1)OCO2`, the Potency result was “inactive”.

In the case of `CCOC(=O)N1CCN(C(=O)c2cc(-c3ccc(OCC)cc3)nc3ccccc23)CC1`, the Potency entry is “inactive”.

`COc1ccc(S(=O)(=O)NCc2ccccn2)cc1NC(=O)c1ccc(C)cc1`: the Potency result is “inactive”.

For `Cc1ccc(C)c(Cn2c(=O)n(CCCC(=O)NCc3ccco3)c(=O)c3sccc32)c1`, the Potency result is “inactive”.

Consider `CN1C2=CC=CC=CC2=[N+](C)C12C([N+](=O)[O-])=CC(=[N+]([O-])[O-])C=C2[N+](=O)[O-]` (stereo not drawn), for which the Potency entry was “inactive”.

As to `CCc1ccc(C(=O)/C=C/c2ccc([N+](=O)[O-])o2)cc1`, the Potency was 14 µM (active).

Consider `CC(=O)Nc1ccc(C2=CC(=O)C[C@H](c3ccc(Cl)cc3)C2)cc1`, for which the Potency was 18.4 µM (active).

`COc1cc(Br)c(/C=C(\C#N)c2nc3ccccc3[nH]2)cc1OC`: the Potency is 18.4 µM (active).

On to `COc1cc(/C=N\Nc2ccc([N+](=O)[O-])cc2)ccc1OCC(=O)Nc1ccc(C)c(C)c1`, for which the Potency is 8.2 µM (active).

Take `COC(=O)c1ccc(Nc2c([N+](=O)[O-])ccc3nonc23)cc1`: the Potency was 20.6 µM (active).

For the molecule `Cc1ccc2c(Cl)c(C)c(N3CCCC3)nc2n1`, the Potency entry is “inactive”.

In the case of `Oc1cccc(Nc2nc(O)c(/C=C3\C=Nc4ccccc43)s2)c1`, the Potency is 23.1 µM (active).

Consider `COc1ccc(C(=O)C(C)[n+]2ccc(C)c3ccccc32)cc1[N+](=O)[O-]` (stereo not drawn), for which the Potency result was “inactive”.

With `CCOC(=O)/C=c1\s/c(=C\c2ccccc2C)c(=O)n1CC(=O)NCc1ccc2c(c1)OCO2`, the Potency is 15.8 µM (active).

Consider `COc1ccc2nc(NC(=O)Nc3ccccc3OC)sc2c1`, for which the Potency entry is “inactive”.

As to `CCC/C=N/NC(=O)c1[nH]c2c([N+](=O)[O-])cccc2c1C`, the Potency entry was “inactive”.

For the molecule `O=C(NCc1cccs1)C1CCN(c2ccc(S(=O)(=O)N3CCOCC3)cc2Cl)CC1`, the Potency result was “inactive”.

Take `CCOc1ccc(CN2C(=O)c3ccccc3Sc3ccc(C(=O)O)cc32)cc1`: the Potency entry was “inactive”.

As for `CN(C)c1ccc(/C=C/c2ccnc3ccc(-c4ccccc4)cc23)cc1`, the Potency is 18.4 µM (active).

As for `Cc1ccc2nc(SCC(=O)Nc3ccc4sc(C)nc4c3)c(C#N)cc2c1`, the Potency is 18.4 µM (active).

`CCCOc1ccc(N)cc1N`: the Potency entry is “inactive”.

Take `COc1cc(/C=C2\SC(=Nc3ccccc3)NC2=O)cc(Cl)c1O`: the Potency was 20.6 µM (active).

For the molecule `Cc1ccc2nc(-c3ccccn3)c(Nc3ccccc3C)n2c1`, the Potency result is “inactive”.

Take `O=S(=O)(Nc1ccc(C(O)(C(F)(F)F)C(F)(F)F)cc1)c1ccc(Cl)c2nonc12`: the Potency result is “inactive”.

Consider `Cc1cc(C)cc(NC(=S)NC(=O)C2CC2)c1`, for which the Potency result was “inactive”.

Regarding `CNC(=S)N/N=C(\C)c1ccc(Cl)s1`, the Potency result is “inactive”.

As to `CCOc1ccc(NC(=O)N2CC=C(c3c[nH]c4ccccc34)CC2)cc1`, the Potency result was “inactive”.

For `O=C(C[n+]1cccc2cccc(O)c21)c1ccc2ccccc2c1`, the Potency entry is “inactive”.

For `N#Cc1sc2nc(-c3cccs3)cc(-c3ccc(Cl)cc3)c2c1N`, the Potency was 15.8 µM (active).

`COC(=O)c1sc2cc([N+](=O)[O-])cc(SCC(C)C)c2c1N`: the Potency is 16.4 µM (active).

As for `CCn1c(SCC(=O)N/N=C/c2ccc(C)s2)nc2ccccc21`, the Potency result is “inactive”.

Regarding `CCSc1nc2ccccc2n1C(=O)/C=C/c1ccc(OC)c(OC)c1`, the Potency entry is “inactive”.

Regarding `CCc1ccc(C2=NN(S(C)(=O)=O)C(c3cccs3)C2)cc1` (stereo not drawn), the Potency was 25 µM (active).

As for `C[C@H](O)[C@@H]1CN2CCc3c([nH]c4ccccc34)[C@@H]2C[C@@H]1N(C)C(=O)c1ccco1`, the Potency entry was “inactive”.

As to `N#C/C(N=Nc1ccccc1O)=N\Nc1ccccc1O`, the Potency was 14.6 µM (active).

As for `COc1cc(C=C2CCCC(=Cc3ccc(OCC4CO4)c(OC)c3)C2=O)ccc1OCC1CO1` (stereo not drawn), the Potency entry was “inactive”.

As to `COc1ccc(-c2cnc3c(NC=O)cc(-c4ccoc4)cn23)cc1OC`, the Potency entry was “inactive”.

For `Cc1ccc(C)c(N2CCN(C(=O)c3cccn4c(=O)c5sccc5nc34)CC2)c1`, the Potency result is “inactive”.

For `Cc1c2ccccc2nc2c(F)c(NC(C)C)c(F)c(F)c12`, the Potency is 10.3 µM (active).

Consider `CCC1CC=CC2C1C(=O)N(Cc1ccccc1)C2c1ccoc1` (stereo not drawn), for which the Potency entry is “inactive”.

As for `C(=Cc1c[nH]c2ccccc12)c1ccc2ccccc2n1`, the Potency is 20.6 µM (active).

As to `CCc1ccc(C(=O)NC(=S)Nc2ccc(N3CCOCC3)cc2)cc1`, the Potency entry is “inactive”.

For the molecule `CN1C(=O)C(O)(C2COC(C)(C)CC2=O)c2cc(Br)ccc21` (stereo not drawn), the Potency entry is “inactive”.
